Reference: the supplement of paper PMC7724964
± gives the standard deviation of the averaged measurements.

T1: NXT1 1-140 NTF2 (domain begin residue: 1, domain end residue: 140), Q9UKK6
T1 chain: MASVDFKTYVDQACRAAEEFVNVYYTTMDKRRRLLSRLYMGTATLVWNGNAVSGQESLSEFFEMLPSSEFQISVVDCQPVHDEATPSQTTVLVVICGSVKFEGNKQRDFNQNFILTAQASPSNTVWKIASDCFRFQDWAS

T2: NUP98 730-880 Nucleoporin2 (domain begin residue: 730, domain end residue: 880), P52948
T2 chain: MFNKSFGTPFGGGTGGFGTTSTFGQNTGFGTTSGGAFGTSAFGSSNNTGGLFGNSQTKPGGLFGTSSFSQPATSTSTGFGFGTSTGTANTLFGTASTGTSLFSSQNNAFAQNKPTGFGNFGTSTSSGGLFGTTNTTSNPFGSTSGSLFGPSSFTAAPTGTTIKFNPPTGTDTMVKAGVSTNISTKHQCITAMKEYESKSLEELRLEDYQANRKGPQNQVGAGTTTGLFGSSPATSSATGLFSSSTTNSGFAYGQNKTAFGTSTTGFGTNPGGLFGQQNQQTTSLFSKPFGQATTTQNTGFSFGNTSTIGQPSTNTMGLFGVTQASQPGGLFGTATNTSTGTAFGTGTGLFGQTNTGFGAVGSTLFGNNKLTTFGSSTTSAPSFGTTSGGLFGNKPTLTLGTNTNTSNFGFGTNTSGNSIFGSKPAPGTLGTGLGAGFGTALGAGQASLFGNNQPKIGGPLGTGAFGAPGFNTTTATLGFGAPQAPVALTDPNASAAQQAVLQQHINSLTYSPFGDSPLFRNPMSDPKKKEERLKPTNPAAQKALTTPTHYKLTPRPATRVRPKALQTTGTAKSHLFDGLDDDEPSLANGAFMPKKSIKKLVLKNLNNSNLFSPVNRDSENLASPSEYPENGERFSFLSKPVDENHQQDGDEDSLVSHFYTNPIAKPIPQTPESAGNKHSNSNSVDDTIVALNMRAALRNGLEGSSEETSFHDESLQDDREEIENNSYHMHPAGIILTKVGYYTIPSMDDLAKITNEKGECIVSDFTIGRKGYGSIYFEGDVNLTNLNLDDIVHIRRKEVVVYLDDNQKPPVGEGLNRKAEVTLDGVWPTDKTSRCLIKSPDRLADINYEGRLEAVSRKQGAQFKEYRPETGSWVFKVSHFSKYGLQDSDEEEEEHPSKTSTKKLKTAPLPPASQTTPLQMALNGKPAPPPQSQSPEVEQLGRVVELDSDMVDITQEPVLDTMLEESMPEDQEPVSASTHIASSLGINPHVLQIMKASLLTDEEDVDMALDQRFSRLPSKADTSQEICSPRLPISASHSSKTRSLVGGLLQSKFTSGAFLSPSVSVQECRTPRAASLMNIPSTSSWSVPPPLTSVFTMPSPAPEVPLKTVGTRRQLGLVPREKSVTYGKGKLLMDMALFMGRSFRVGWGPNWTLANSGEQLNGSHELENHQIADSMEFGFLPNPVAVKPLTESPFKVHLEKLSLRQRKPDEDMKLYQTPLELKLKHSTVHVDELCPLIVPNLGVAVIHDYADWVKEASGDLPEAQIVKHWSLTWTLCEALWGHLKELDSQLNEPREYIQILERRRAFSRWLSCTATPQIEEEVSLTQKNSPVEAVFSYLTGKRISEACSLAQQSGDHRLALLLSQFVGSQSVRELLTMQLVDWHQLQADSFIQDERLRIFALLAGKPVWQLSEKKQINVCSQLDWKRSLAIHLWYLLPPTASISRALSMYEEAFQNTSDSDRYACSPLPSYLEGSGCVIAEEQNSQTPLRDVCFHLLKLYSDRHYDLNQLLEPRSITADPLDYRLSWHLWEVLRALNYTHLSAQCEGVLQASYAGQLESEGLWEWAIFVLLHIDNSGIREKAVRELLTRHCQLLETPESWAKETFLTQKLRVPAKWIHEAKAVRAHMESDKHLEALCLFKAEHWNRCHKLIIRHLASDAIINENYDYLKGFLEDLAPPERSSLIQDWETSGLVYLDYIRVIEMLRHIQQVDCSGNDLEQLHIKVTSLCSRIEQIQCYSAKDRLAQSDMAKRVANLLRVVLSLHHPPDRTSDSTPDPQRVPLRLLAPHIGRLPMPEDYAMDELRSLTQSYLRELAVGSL

B1: unnamed (peptide)
chain: VDYGWVWESAYTPPMQ
B2: unnamed (peptide)
chain: LQLEPYGWMDWTWQTA
B3: unnamed (peptide)
chain: VHWDPYWFLEDNFSNL
B4: unnamed (peptide)
chain: FETLWARHAQGQTQVE
B5: unnamed (peptide)
chain: MPQFGWEEWVLDGIHF
B6: unnamed (peptide)
chain: MWIYNEKWDMFLPYKL
B7: unnamed (peptide)
chain: GYGWEELPPIMTVAPD
B8: unnamed (peptide)
chain: GIPYPDFNWENISTLV
B9: unnamed (peptide)
chain: GARQTLITDWLMVSSD
B10: unnamed (peptide)
chain: FENYWKGYQEVPLESR
B11: unnamed (peptide)
chain: MAGPESLNFSWDYIMN
B12: unnamed (peptide)
chain: LVGEMSRNVGWAAWVF
B13: unnamed (peptide)
chain: FEMLWREHMEKFDVEV
B14: unnamed (peptide)
chain: QQLADIPTYEWLQRNH
B15: unnamed (peptide)
chain: HEFWALYDAMPMRSYV
B16: unnamed (peptide)
chain: EQKQTDSFYWIWQHLD
B17: unnamed (peptide)
chain: TIDWESVIKTYSPWLD
B18: unnamed (peptide)
chain: QQMLYGWGPMVQEMLV
B19: unnamed (peptide)
chain: WVEYGWQDWVTKFDQQ
B20: unnamed (peptide)
chain: QYNFLWEHLVQPRPAT
B21: unnamed (peptide)
chain: VFEPTLASYGWAHWAV
B22: unnamed (peptide)
chain: YPIEQFSFDIWDQMVE
B23: unnamed (peptide)
chain: LISGMNGWNYGWADWV
B24: unnamed (peptide)
chain: AQWPMDIGWAPWLLDV
B25: unnamed (peptide)
chain: WDFPGWSADQMPFSQS
B26: unnamed (peptide)
chain: WAPWVFMDDAPFDSMV
B27: unnamed (peptide)
chain: MDMPYGWMQWVSTEPV
B28: unnamed (peptide)
chain: SMEMMNFTWDPEWFIE
B29: unnamed (peptide)
chain: WFGWDAQMTEQEDELW
B30: unnamed (peptide)
chain: YGWNQILLDESVFHMV
B31: unnamed (peptide)
chain: VQMWSFEQIWVEHMMG
B32: unnamed (peptide)
chain: MWEPELYDDFHEAVTY
B33: unnamed (peptide)
chain: VSMTQSESYGWQPWVV
B34: unnamed (peptide)
chain: EIEEFSFTWQPEWEVR
B35: unnamed (peptide)
chain: LPGEYNMMEWRQAVMG
B36: unnamed (peptide)
chain: DIPFSFQWSTDMHPVS
B37: unnamed (peptide)
chain: EFINFTWMEAMGTPNS
B38: unnamed (peptide)
chain: WVGNNDWENEWPWVIL
B39: unnamed (peptide)
chain: QGWMPWDPQDLDWWVG
B40: unnamed (peptide)
chain: WEQQWFEWTHIEGQDD
B41: unnamed (peptide)
chain: FEELWLKHTAVSKTTE
B42: unnamed (peptide)
chain: WAEWVFSDEDPPGHMV
B43: unnamed (peptide)
chain: MDIWDEMALSINPYMY
B44: unnamed (peptide)
chain: SELWDHWIEWNDVYQT
B45: unnamed (peptide)
chain: VNYGWTPEVTWWLHEA
B46: unnamed (peptide)
chain: IEVYSYMENMYDHPPV
B47: unnamed (peptide)
chain: KPVPSFWVDWHVQAMT
B48: unnamed (peptide)
chain: FYMWQVIDAQAYVDWI
B49: unnamed (peptide)
chain: MYGWGPLLMEMNPWQW
B50: unnamed (peptide)
chain: VVQIEGFDFQWKPEWF
B51: unnamed (peptide)
chain: SHNWWHIIEAQEAMAW
B52: unnamed (peptide)
chain: MSVEPYMPPYGWAEWV
B53: unnamed (peptide)
chain: PNFEDYWRTAEQWHQP
B54: unnamed (peptide)
chain: VFYGWQDWVVPGDWDV
B55: unnamed (peptide)
chain: SFLPVSYGWAPWLIET
B56: unnamed (peptide)
chain: GDFGPDWFSFAWTEEM
B57: unnamed (peptide)
chain: QVDMMSQLFMMADQWN

molecular target: PDCD6 23-191 EF-hand_5+EF-hand_7 (domain begin residue: 23, domain end residue: 191), O75340; assay: phage ELISA signal ratio (GST-PRM binding over GST background); higher = stronger binding of peptide-phage to the PRM
Sequence (O75340 whole entry, the tested form may be a part): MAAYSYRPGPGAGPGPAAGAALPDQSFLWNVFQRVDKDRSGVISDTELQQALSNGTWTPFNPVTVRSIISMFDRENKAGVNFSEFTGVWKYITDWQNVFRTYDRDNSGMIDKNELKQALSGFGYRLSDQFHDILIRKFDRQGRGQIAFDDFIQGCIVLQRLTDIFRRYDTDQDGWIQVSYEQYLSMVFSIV
Procedure, shortened: (§1)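 Human peptide recognition domains were expressed in 96-well plates as fusions to the C-terminus of glutathione S-transferase (GST) and selected against an M13 phage library displaying randomized hexadecapeptides, cysteine-free and glycine-flanked, on the gene-8 major coat protein. Five selection rounds were run, and approximately 48 individual clones from rounds 4 and 5 were tested by phage ELISA. Each value is the ELISA signal on the GST-domain fusion divided by the signal on GST alone. Positive clones were sequenced.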

Binder	phage ELISA signal ratio
B1	26.1
B2	21.9
B5	20.2
B12	18.1
B18	25.4
B19	27.1
B21	25.1
B23	25.8
B24	26.8
B26	24.8
B27	25.4
B30	26.9
B33	27.1
B42	23
B45	14.4
B49	20.8
B52	22.3
B54	28 ± 2.8
B55	24.1

molecular target: PCMT1 1-227 PCMT (domain begin residue: 1, domain end residue: 227), P22061; assay: as above
Sequence (P22061 whole entry): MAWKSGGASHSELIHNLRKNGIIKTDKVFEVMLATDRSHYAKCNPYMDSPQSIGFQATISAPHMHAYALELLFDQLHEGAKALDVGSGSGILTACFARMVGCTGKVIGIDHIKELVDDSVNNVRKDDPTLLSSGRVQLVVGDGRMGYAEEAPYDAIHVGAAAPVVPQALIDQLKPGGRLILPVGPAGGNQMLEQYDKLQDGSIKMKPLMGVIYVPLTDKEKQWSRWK
Procedure, shortened: as §1

Binder	phage ELISA signal ratio
B3	19.9
B15	30.9
B48	4.8
B51	16

molecular target: NXF1 203-359 LRR_1 (domain begin residue: 203, domain end residue: 359); assay: as above
Procedure, shortened: as §1

Binder	phage ELISA signal ratio
B4	22
B10	18.9
B13	28.4
B31	20.1
B41	32.5
B53	25.4

Molecular target: T1, NXT1 1-140 NTF2 (domain begin residue: …
Assay: as above
Procedure, shortened: as §1

Binder	phage ELISA signal ratio
B6	20.3
B16	3.56
B20	16.1

Molecular target: T2, NUP98 730-880 Nucleoporin2 (domain …
Assay: as above
Procedure, shortened: as §1

Binder	phage ELISA signal ratio
B7	23.2
B29	5.91
B32	18.1
B38	7.89
B39	7.31

molecular target: NXF1 565-619 TAP_C (domain begin residue: 565, domain end residue: 619); assay: as above
Procedure, shortened: as §1

Binder	phage ELISA signal ratio
B8	6.41
B11	13.4
B22	12
B28	12.9
B34	8.54
B36	6.7
B37	13.2
B50	13.2
B56	13.4

molecular target: PCNA 1-261 PCNA_N+PCNA_C (domain begin residue: 1, domain end residue: 261), P12004; assay: as above
Sequence (P12004 whole entry): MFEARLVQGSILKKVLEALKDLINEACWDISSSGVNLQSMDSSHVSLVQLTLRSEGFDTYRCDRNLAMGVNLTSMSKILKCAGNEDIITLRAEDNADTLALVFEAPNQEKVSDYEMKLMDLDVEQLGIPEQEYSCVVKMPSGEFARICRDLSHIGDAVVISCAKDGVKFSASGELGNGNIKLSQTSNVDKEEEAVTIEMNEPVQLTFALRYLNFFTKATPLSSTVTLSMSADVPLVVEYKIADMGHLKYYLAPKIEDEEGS
Procedure, shortened: as §1

Binder	phage ELISA signal ratio
B9	15.6

molecular target: PABPC1 544-623 PABP (domain begin residue: 544, domain end residue: 623); assay: as above
Procedure, shortened: as §1

Binder	phage ELISA signal ratio
B14	27
B17	29.8
B35	3.49
B47	20.9

molecular target: PAF1 165-376 Paf1 (domain begin residue: 165, domain end residue: 376), Q8N7H5; assay: as above
Procedure, shortened: as §1

Binder	phage ELISA signal ratio
B25	4.24
B40	2.51
B43	4.38
B44	3.06
B46	3.73
B57	4.55
